Assay results published in PubChem BioAssay (Tox21).
Records with an inconclusive call do not appear. Calls of active or inactive are those of the source. Unless noted, the call rests on the fitted dose curve; in most records, active means well fitted curve in the direction sought with a large enough effect in the repeat runs; inconclusive means weak or mixed curves; inactive means no such curve, though single readings can be large; an effect the other way counts as inactive or inconclusive.

Assays:
[1] = qHTS assay to identify small molecule antagonists of the thyroid receptor (TR) signaling pathway (AID 743065); further: nearly all actives have a fitted effect of over 55% in size; further: potency means the concentration at half of the fitted maximal effect; on activity, negative = inhibition: series mostly up to about 70 µM
Procedure, shortened: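 Antagonism measured as loss of luciferase signal in GH3 cells stably carrying a TRE-luciferase reporter, co-treated with compound and T3 (1 nM final) for 23.5 h at 37 C. Viability was read in the same well by CellTiter-Fluor.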

[2] = qHTS assay to identify small molecule antagonists of the estrogen receptor alpha (ER-alpha) signaling pathway - cell viability counter screen (AID 743074; calls by dose curve;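 further: HEK293 cells carrying ER-alpha-UAS-bla reporter stimulated with 17beta-estradiol; nearly all actives have a fitted effect of over 45% in size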; further: potency means the concentration at half of the fitted maximal effect)
[3] = qHTS assay to identify small molecule antagonists of the estrogen receptor alpha (ER-alpha) signaling pathway using the BG1 cell line - cell viability counter screen (AID 743081);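 further: compound given together with 17beta-estradiol as the ER stimulus; series mostly up to about 70 µM; nearly all actives have a fitted effect of over 45% in size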
Aromatase (Homo sapiens) = Aromatase (Homo sapiens) (UniProt P11511); assay: qHTS assay to identify aromatase inhibitors (AID 743083); further: series mostly up to about 70 µM; nearly all actives have a fitted effect of over 55% in size
Chain of Aromatase (Homo sapiens) (P11511 whole entry, looked up): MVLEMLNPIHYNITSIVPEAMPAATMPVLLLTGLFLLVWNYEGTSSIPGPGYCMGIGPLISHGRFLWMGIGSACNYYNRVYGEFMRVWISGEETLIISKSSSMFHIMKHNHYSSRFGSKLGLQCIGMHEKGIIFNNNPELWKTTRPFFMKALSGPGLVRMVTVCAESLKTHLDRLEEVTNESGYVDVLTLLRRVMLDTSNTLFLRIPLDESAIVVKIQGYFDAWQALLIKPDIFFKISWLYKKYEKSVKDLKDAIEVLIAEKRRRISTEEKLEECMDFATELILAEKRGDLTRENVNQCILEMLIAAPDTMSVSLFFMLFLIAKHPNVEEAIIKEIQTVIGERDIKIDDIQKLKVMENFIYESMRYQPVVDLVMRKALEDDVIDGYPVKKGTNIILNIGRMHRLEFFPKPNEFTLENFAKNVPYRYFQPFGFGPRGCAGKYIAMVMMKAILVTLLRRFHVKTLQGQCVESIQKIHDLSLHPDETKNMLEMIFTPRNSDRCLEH

[4] = qHTS assay to identify aromatase inhibitors - cell viability counter screen (AID 743084);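 further: cells stimulated with testosterone during compound exposure; nearly all actives have a fitted effect of over 55% in size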
[5] = biological target: Aryl hydrocarbon receptor (Homo sapiens) (UniProt P35869); assay: qHTS assay to identify small molecule that activate the aryl hydrocarbon receptor (AhR) signaling pathway (AID 743085); further: nearly all actives have a fitted effect of over 15% in size; further: potency means the concentration at half of the fitted maximal effect;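 on activation: HG2L7.5c1 human HepG2 liver cells with stably integrated DRE-driven firefly reporter; series mostly up to about 70 µM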
Chain of Aryl hydrocarbon receptor (Homo sapiens) (P35869 whole entry, looked up): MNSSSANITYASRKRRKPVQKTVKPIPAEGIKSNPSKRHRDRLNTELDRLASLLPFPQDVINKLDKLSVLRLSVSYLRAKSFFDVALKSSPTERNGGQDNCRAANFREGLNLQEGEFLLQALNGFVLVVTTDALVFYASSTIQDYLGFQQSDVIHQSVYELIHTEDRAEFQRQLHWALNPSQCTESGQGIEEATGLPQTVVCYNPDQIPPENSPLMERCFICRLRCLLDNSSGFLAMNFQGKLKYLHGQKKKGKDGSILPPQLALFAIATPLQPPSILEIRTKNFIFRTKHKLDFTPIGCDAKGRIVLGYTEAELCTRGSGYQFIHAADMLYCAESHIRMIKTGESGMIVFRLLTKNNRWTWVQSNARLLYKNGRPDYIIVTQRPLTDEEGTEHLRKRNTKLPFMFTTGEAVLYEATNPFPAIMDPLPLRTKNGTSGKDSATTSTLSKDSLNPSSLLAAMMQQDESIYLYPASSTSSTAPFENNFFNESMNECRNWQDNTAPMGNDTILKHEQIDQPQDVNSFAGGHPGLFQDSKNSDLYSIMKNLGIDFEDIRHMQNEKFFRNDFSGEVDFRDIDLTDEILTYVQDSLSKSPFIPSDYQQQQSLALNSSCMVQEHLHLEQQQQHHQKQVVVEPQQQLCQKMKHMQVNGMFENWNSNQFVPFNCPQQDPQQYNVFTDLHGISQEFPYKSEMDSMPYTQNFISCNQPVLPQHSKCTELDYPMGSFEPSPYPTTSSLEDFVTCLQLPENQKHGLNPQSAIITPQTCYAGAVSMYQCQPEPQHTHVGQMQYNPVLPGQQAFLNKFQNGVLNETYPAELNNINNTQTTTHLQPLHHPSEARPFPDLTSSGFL
Procedure, shortened: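 AhR agonist activity is inferred from enhanced light output of a DRE-controlled firefly luciferase reporter in HepG2 cells, measured with ONE-Glo following 24 h treatment at 37C.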

[6] = qHTS assay to identify small molecule that activate the aryl hydrocarbon receptor (AhR) signaling pathway - cell viability counter screen (AID 743086);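 further: HepG2 liver cells carrying the AhR DRE luciferase reporter; series mostly up to about 70 µM; nearly all actives have a fitted effect of over 45% in size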
Procedure, shortened: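 Cytotoxicity counter screen: CellTiter-Fluor signal (30 min, 37 C) in 4000 HepG2 cells/well carrying the DRE-luciferase reporter, following 24 h compound exposure at 37 C.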

[7] = biological target: Peroxisome proliferator-activated receptor gamma (Homo sapiens) (UniProt P37231); assay: qHTS assay to identify small molecule agonists of the peroxisome proliferator-activated receptor gamma (PPARg) signaling pathway (AID 743094; active means well fitted activation curve with a large enough effect in the signal ratio in the repeat runs, not every such curve was filed as active; the % refers to the signal ratio)
Chain of Peroxisome proliferator-activated receptor gamma (Homo sapiens) (P37231 whole entry, looked up): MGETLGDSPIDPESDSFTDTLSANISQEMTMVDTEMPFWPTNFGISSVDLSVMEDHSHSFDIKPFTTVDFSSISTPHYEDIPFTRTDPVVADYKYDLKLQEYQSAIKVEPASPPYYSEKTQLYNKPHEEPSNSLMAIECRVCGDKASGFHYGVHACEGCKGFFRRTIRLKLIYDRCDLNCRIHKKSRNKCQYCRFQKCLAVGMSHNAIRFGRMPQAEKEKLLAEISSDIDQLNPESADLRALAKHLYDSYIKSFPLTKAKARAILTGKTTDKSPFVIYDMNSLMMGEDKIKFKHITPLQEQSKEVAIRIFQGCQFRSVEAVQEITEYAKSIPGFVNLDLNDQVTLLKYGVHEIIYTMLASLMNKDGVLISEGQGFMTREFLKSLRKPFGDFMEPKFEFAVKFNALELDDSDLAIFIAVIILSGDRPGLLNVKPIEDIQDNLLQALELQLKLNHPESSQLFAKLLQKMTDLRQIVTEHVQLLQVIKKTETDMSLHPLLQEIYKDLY
Procedure, shortened: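 Following 5 h plating at 37C, PPARg-bla HEK293H cells receive compound or DMSO for 17 h; fluorescence intensity is recorded after LiveBLAzer B/G loading for 1 h at room temperature.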

[8] = biological target: Peroxisome proliferator-activated receptor gamma (Homo sapiens) (UniProt P37231); assay: qHTS assay to identify small molecule antagonists of the peroxisome proliferator-activated receptor gamma (PPARg) signaling pathway (AID 743191; calls by dose curve; further: series mostly up to about 63 µM; nearly all actives have a fitted effect of over 30% in size)
Procedure, shortened: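 Beta-lactamase reporter under UAS control in HEK293H PPARg-bla cells; compound treatment 17 h at 37C. Read-out: fluorescence intensity after 1 h room-temperature incubation with LiveBLAzer B/G FRET substrate.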

[9] = qHTS assay to identify small molecule antagonists of the peroxisome proliferator-activated receptor gamma (PPARg) signaling pathway - cell viability counter screen (AID 743194); further: nearly all actives have a fitted effect of over 55% in size
Procedure, shortened: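 Viability was measured as CellTiter-Glo luminescence in GeneBLAzer PPARg UAS-bla HEK293H cells. These cells had been exposed 17 h at 37 C to compounds together with rosiglitazone at 50 nM final, with the beta-lactamase readout taken in the same wells.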

[10] = qHTS assay for small molecule agonists of the antioxidant response element (ARE) signaling pathway (AID 743202; active means well fitted activation curve with a large enough effect in the signal ratio in the repeat runs, not every such curve was filed as active; the % refers to the signal ratio)
Procedure, shortened: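 An ARE-responsive beta-lactamase gene stably integrated in HepG2 cells serves as reporter. After 5 h plating and 16 h compound incubation at 37 C, fluorescence of the B/G FRET substrate was measured.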

[11] = qHTS assay for small molecule agonists of the antioxidant response element (ARE) signaling pathway - cell viability counter screen (AID 743203; calls by dose curve; further: nearly all actives have a fitted effect of over 55% in size)
Procedure, shortened: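 Compounds in DMSO were pinned onto ARE-bla HepG2 cells plated 5 hrs earlier at 2,000 cells/well. Sixteen hours later at 37C/5% CO2, CellTiter-Glo was added and luminescence measured after 30 min at room temperature.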

[12] = qHTS assay for small molecule activators of the heat shock response signaling pathway - cell viability counter screen (AID 743209); further: nearly all actives have a fitted effect of over 50% in size
Procedure, shortened: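 Counter screen for cytotoxicity in HeLa HSE-bla reporter cells. Treatment was 5 h at 37 C; viability was detected by luminescent ATP assay (CellTiter-Glo) in the same wells as the beta-lactamase read.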

[13] = qHTS assay for small molecule activators of the heat shock response signaling pathway (AID 743210; active means well fitted activation curve with a large enough effect in the signal ratio in the repeat runs, with a control signal flat, not every such curve was filed as active; the % refers to the signal ratio;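 further: HeLa cells with beta-lactamase reporter driven by heat shock elements; series mostly up to about 63 µM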)
Procedure, shortened: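 In HSE-bla HeLa cells, 5 h compound incubation (37 C) precedes addition of LiveBLAzer B/G substrate; after 2.5 h at room temperature, fluorescence intensity indicates reporter induction.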

[14] = test system: thyroid hormone receptor (rat, GH3 cells); assay: qHTS assay to identify small molecule agonists of the thyroid receptor (TR) signaling pathway (AID 743066; calls by dose curve)
[15] = biological target: Estrogen receptor (Homo sapiens) (UniProt P03372); assay: qHTS assay to identify small molecule antagonists of the estrogen receptor alpha (ER-alpha) signaling pathway (AID 743069; active means well fitted curve in the direction sought with a large enough effect in the signal ratio in the repeat runs, not every such curve was filed as active; the % refers to the signal ratio)
Chain of Estrogen receptor (Homo sapiens) (P03372 whole entry, looked up): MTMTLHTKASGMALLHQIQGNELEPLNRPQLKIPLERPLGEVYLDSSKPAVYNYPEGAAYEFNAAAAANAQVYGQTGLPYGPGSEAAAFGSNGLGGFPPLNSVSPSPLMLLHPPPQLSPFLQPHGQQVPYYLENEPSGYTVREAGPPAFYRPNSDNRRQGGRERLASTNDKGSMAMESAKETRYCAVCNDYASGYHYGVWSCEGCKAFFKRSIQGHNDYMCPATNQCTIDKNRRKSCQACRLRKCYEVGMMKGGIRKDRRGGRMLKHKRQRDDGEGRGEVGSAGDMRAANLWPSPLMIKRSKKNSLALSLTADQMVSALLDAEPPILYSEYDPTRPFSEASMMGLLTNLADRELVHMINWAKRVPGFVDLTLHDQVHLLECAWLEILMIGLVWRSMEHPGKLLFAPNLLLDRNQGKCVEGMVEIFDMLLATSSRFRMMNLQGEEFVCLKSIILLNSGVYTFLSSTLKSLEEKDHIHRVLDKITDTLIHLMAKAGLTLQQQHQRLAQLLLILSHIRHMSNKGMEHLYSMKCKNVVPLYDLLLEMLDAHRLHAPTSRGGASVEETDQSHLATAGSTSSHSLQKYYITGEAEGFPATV
Procedure, shortened: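 Compound effects are measured against 17beta-estradiol stimulation in HEK293 cells with a UAS-controlled beta-lactamase reporter for ER-alpha. Exposure lasts 18 hr at 37C; LiveBLAzer B/G FRET substrate follows for 2 hr at room temperature.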

[16] = biological target: Estrogen receptor (Homo sapiens) (UniProt P03372); assay: qHTS assay to identify small molecule agonists of the estrogen receptor alpha (ER-alpha) signaling pathway (AID 743075; calls by dose curve; further: potency means the concentration at half of the fitted maximal effect)
[17] = biological target: Estrogen receptor (Homo sapiens) (UniProt P03372); assay: qHTS assay to identify small molecule agonists of the estrogen receptor alpha (ER-alpha) signaling pathway using the BG1 cell line (AID 743079); further: nearly all actives have a fitted effect of over 20% in size; further: potency means the concentration at half of the fitted maximal effect
[18] = qHTS assay to identify small molecule antagonists of the estrogen receptor alpha (ER-alpha) signaling pathway using the BG1 cell line (AID 743080; calls by dose curve;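 further: BG1 cells stimulated with 17beta-estradiol alongside compound; series mostly up to about 70 µM; nearly all actives have a fitted effect of over 25% in size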)
Procedure, shortened: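 Luminescence from a 4×ERE-luciferase reporter in BG1-Luc-4E2 cells served as read-out. Cells, pre-cultured 5 days in stripped-serum phenol-red-free medium, were exposed to compound with 17beta-estradiol co-stimulation for 21.5 h at 37 C.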
On the % scale 0 is the no-effect control and ±100 the full control effect.

CCCCC/C=C/CC(=O)OC
inactive: Potency [1] | Potency [2] | outcome [3] | outcome (Aromatase (Homo sapiens)) | Potency [4] | Potency [5] | Potency [6] | outcome [7] | Potency [8] | outcome [9] | Potency [10] | outcome [11] | outcome [12] | outcome [13]

CCCCCCCC[Si](OCC)(OCC)OCC
inactive: Potency [1] | Potency [14] | outcome [3] | outcome (Aromatase (Homo sapiens)) | Potency [4] | Potency [5] | Potency [6] | outcome [7] | outcome [9] | Potency [10] | outcome [12] | outcome [13]
active: Potency [2] 54.9 µM

Nc1nc(=O)n([C@@H]2O[C@H](CO)[C@@H](O)[C@@H]2F)cc1I
inactive: outcome [9] | Potency [10] | outcome [11] | outcome [12]

CCOC(=O)C(=O)c1csc(NC=O)n1
inactive: outcome [9] | Potency [10] | outcome [11] | outcome [12] | outcome [13]

CC(C)(CO)[C@@H](O)C(=O)NCCCO
inactive: Potency [15] | Potency [2] | Potency [16] | Potency [17] | outcome [18] | outcome [3] | outcome (Aromatase (Homo sapiens)) | Potency [4] | Potency [5] | Potency [6] | outcome [7] | Potency [8] | outcome [9] | Potency [10] | outcome [11] | outcome [12] | outcome [13]

CC1(N)CCC(C(C)(C)N)CC1 (stereo not given)
inactive: Potency [1] | Potency [14] | Potency [2] | outcome [3] | outcome (Aromatase (Homo sapiens)) | Potency [4] | Potency [5] | outcome [7] | outcome [9] | Potency [10] | outcome [11] | outcome [12] | outcome [13]

C1=CCC(c2ccccc2)CC1 (stereo not given)
inactive: Potency [1] | Potency [14] | Potency [2] | outcome [3] | outcome (Aromatase (Homo sapiens)) | Potency [4] | Potency [5] | outcome [7] | Potency [8] | outcome [9] | outcome [11] | outcome [12]

CCN(CC)C(=O)C1CN2CCc3cc(OC)c(OC)cc3C2CC1OC(C)=O (stereo not given)
inactive: outcome [9] | Potency [10] | outcome [11] | outcome [12] | outcome [13]

NC(Cc1c[nH]c2ccccc12)C(=O)O (stereo not given)
inactive: Potency [1] | Potency [14] | Potency [2] | outcome [3] | outcome (Aromatase (Homo sapiens)) | Potency [4] | Potency [6] | outcome [7] | Potency [8] | outcome [9] | Potency [10] | outcome [11] | outcome [12] | outcome [13]
active: Potency [5] 21.2 µM

CC(=O)OC[C@H]1O[C@@H](OC(C)=O)[C@H](OC(C)=O)[C@@H]1OC(C)=O
inactive: Potency [8] | outcome [9] | outcome [11] | outcome [12] | outcome [13]

CC(=O)N1CCN(c2ccc(O)cc2)CC1
inactive: Potency [8] | outcome [9] | outcome [11] | outcome [12]

O=C(O)c1ccc(OCCN2CCCCC2)cc1
inactive: Potency [8] | outcome [9] | Potency [10] | outcome [12]

c1ccccc1
inactive: Potency [8] | outcome [9] | Potency [10] | outcome [11] | outcome [12] | outcome [13]

CCCCCCCCCCCCCCCC(=O)NCCO
inactive: Potency [1] | Potency [14] | Potency [2] | outcome [3] | outcome (Aromatase (Homo sapiens)) | Potency [4] | Potency [5] | outcome [7] | Potency [8] | outcome [9] | outcome [11] | outcome [12]

O=S(=O)(O)c1cc(O)ccc1O
inactive: outcome [9] | outcome [11] | outcome [12] | outcome [13]

Cc1oc(=O)oc1CN1CCN(c2cc3c(cc2F)c(=O)c(C(=O)O)c2n3C(C)S2)CC1 (stereo not given)
inactive: Potency [14] | Potency [2] | outcome [18] | outcome [3] | outcome (Aromatase (Homo sapiens)) | Potency [4] | Potency [5] | Potency [6] | outcome [7] | Potency [8] | outcome [9] | outcome [11] | outcome [12] | outcome [13]
active: Potency [16] 23.9 µM [activator] | Potency [17] 8.41 µM

Cc1nc2n(c(=O)c1CCN1CCC(C(=O)c3ccc(F)cc3)CC1)CCS2
inactive: Potency [8] | outcome [9] | outcome [11] | outcome [12] | outcome [13]

Nc1ccc(C(=O)OCC(O)CO)cc1 (stereo not given)
inactive: Potency [8] | outcome [9] | Potency [10] | outcome [11] | outcome [12] | outcome [13]

C/C=C(\C)C(=O)OCC/C=C\CC
inactive: Potency [14] | Potency [2] | outcome [3] | Potency [6] | outcome [9] | Potency [10] | outcome [11] | outcome [12] | outcome [13]

FC(F)(F)c1ccc(Cl)cc1Cl
inactive: Potency [1] | Potency [14] | Potency [2] | outcome [3] | outcome (Aromatase (Homo sapiens)) | Potency [4] | Potency [5] | Potency [6] | outcome [7] | outcome [9] | Potency [10] | outcome [12] | outcome [13]

C=CCOc1cc(Cl)ccc1C(=O)NCCN(CC)CC
inactive: Potency [14] | Potency [2] | outcome [3] | outcome (Aromatase (Homo sapiens)) | Potency [4] | Potency [5] | outcome [7] | outcome [9] | Potency [10] | outcome [11] | outcome [12] | outcome [13]
active: Potency [1] 13.3 µM

Cc1ccccc1C
inactive: Potency [15] | Potency [2] | Potency [16] | Potency [17] | outcome [18] | outcome [3] | outcome (Aromatase (Homo sapiens)) | Potency [4] | Potency [5] | Potency [6] | outcome [7] | Potency [8] | outcome [9] | Potency [10] | outcome [11] | outcome [12]

OC(CCN1CCCCC1)(c1ccccc1)c1ccccc1
inactive: Potency [14] | Potency [15] | Potency [2] | Potency [16] | Potency [17] | outcome [18] | outcome (Aromatase (Homo sapiens)) | Potency [4] | Potency [6] | outcome [7] | Potency [8] | outcome [9] | Potency [10] | outcome [11] | outcome [12] | outcome [13]
active: Potency [5] 21.1 µM

CCCCCN(CCCOC)C(=O)C(CCC(=O)O)NC(=O)c1ccc(Cl)c(Cl)c1 (stereo not given)
inactive: Potency [8] | outcome [9] | Potency [10] | outcome [11] | outcome [13]

Nc1ccc(S(=O)(=O)Nc2ccccn2)cc1
inactive: Potency [15] | Potency [2] | Potency [16] | Potency [17] | outcome [18] | outcome [3] | outcome (Aromatase (Homo sapiens)) | Potency [4] | Potency [5] | Potency [6] | outcome [7] | outcome [9] | Potency [10] | outcome [11] | outcome [12]

CC(C)C(=O)Nc1cccc(C(F)(F)F)c1
inactive: outcome [9] | Potency [10] | outcome [11] | outcome [12] | outcome [13]

O=C(O)Cc1cccc(-c2cc(CCCCCCc3ccc(O[C@H]4O[C@H](CO)[C@@H](O)[C@H](O)[C@@H]4O)c(-c4cccc(CC(=O)O)c4)c3)ccc2O[C@H]2O[C@H](CO)[C@@H](O)[C@H](O)[C@@H]2O)c1
inactive: Potency [1] | Potency [14] | outcome [3] | outcome (Aromatase (Homo sapiens)) | Potency [4] | Potency [6] | outcome [7] | ratio activity, negative = inhibition [8] -5.32% [at 0.55 µM] | activation [10] -7.76% [at 0.756 µM] | viability change, negative = cytotoxic [11] -4.49% [at 0.756 µM] | activity change, negative = cytotoxicity [12] -0.941% [at 0.55 µM]

CCCCC(CC)CNC(=O)CC(C)OC(=O)CCC(=O)O (stereo not given)
inactive: outcome [9] | Potency [10] | outcome [11] | outcome [12] | outcome [13]

CCCCCCCCC(=O)OCC
inactive: Potency [14] | Potency [15] | Potency [2] | Potency [16] | Potency [17] | outcome [18] | outcome [3] | outcome (Aromatase (Homo sapiens)) | Potency [4] | Potency [5] | Potency [6] | outcome [7] | Potency [8] | outcome [9] | Potency [10] | outcome [11] | outcome [12]

CCCCCCCCCCCCCCCCCCN(C)C
inactive: outcome [9] | Potency [10] | outcome [11] | outcome [12] | outcome [13]

O=C(O)c1ccccc1C(=O)Nc1ccc(S(=O)(=O)Nc2nccs2)cc1
inactive: Potency [1] | Potency [14] | Potency [2] | outcome [3] | outcome (Aromatase (Homo sapiens)) | Potency [4] | Potency [5] | Potency [6] | outcome [7] | Potency [8] | Potency [10] | outcome [11] | outcome [12] | outcome [13]
